IL-1B inflam inh = blocks inflammasome-driven IL-1 beta release; THP-1 LPS/ATP IL-1B secretion, AlphaLISA, 16 h; stronger effect = lower value; activity change, % at 57.5 µM; actives 4.7% (n = 360,000); AID 743279; in the data active means activity change below about -50%; inconclusive means mostly about -30% to -49%
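Secreted IL-1B measured by AlphaLISA bead assay after 16 h compound exposure of THP-1 cells; compounds (final up to 57.5 uM) added 1 h before LPS (250 ng/mL) and ATP (1.25 mM) stimulation; lower signal means less secretion.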
HT1080NT lethal = kills 2HG-producing HT-1080-NT fibrosarcoma cells; HT-1080-NT fibrosarcoma viability, CellTiter-Glo ATP luminescence, 48 h; AID 686970; actives 1.6% (n = 360,000); Potency, µM (highest dose often 46.1 µM), inactives show top-dose activity, negative = less viability, hits mostly cytotoxic;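 further: NT is the 2HG producing partner of a matched IDH1 knockdown line; potency means the concentration at half of the fitted maximal effect; 0% = DMSO-treated cells and -100% = media-only wells without cells; nearly all actives have a fitted effect of over 55% in size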
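HT-1080-NT; 750 cells/well; 5% FBS RPMI; 48 h compound, 37 degrees C; CellTiter-Glo luminescence; curve fitting and curve-class assignment.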
TDP1 cell CPT = DT40-hTDP1 cell growth loss with CPT | AID 686979 | chicken DT40 Tdp1-/-;hTDP1 cells + 20 nM CPT, ATP luminescence, 48 h | Potency, µM (titrated, usually from 46.2 µM), without a hit: at the top dose activity change, negative = growth inhibition, hits mostly inhibitors | actives 12% (n = 420,000); further: potency means the concentration at half of the fitted maximal effect; nearly all actives have a fitted effect of over 55% in size
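Chicken DT40 Tdp1-/- cells stably complemented with human TDP1 were seeded at 400 cells/well in medium containing 20 nM camptothecin, exposed to pin-transferred compounds, and grown at 37 °C for at least 48 hr. Viability was read as ATP luminescence.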
HT1080 IDH1KD tx = kills HT-1080 cells with IDH1 knockdown | HT-1080 IDH1 knockdown viability, ATP luminescence, 48 h | Potency, µM (titrated, usually from 46.1 µM), without a hit: at the highest dose activity, negative = toxicity, most hits filed as cytotoxic | actives 2% (n = 360,000) | AID 686971;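 further: potency means the concentration at half of the fitted maximal effect; 0% = DMSO wells and -100% = cell-free medium wells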
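Cytotoxicity counter-line: IDH1KD HT-1080, 48 h, CellTiter-Glo. Curves classed by r2, magnitude and activity.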
TDP1 cell noCPT = qHTS for Inhibitors of human tyrosyl-DNA phosphodiesterase 1 (TDP1): qHTS in cells in absence of CPT; DT40 Tdp1-/- hTDP1 cells, no CPT, ATP luminescence, 48 h; Potency, µM (top dose mostly 46.2 µM), inactives show at the highest dose activity change, negative = growth inhibition, hits mostly inhibitors; actives 15% (n = 420,000); further: potency means the concentration at half of the fitted maximal effect; nearly all actives have a fitted effect of over 55% in size
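No-CPT arm: Tdp1-/-;hTDP1 DT40 cells (400/well) plus compounds, incubated ≥48 hr at 37 °C. Readout CellTiter-Glo luminescence.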
* hit, by the source's call; i = inactive; ? = inconclusive; nt = no result given; ! = a repeat was not active; [ ] = dose if it differs, or a comment. Compounds with a hit are over-represented: about 19% of the library has one in this group of screens. Unless noted, the call rests on the fitted dose curve; in most records, active means well fitted curve in the direction sought with a large enough effect; inconclusive means small, poorly fitted or top-dose-only effect, or another doubt; inactive means no such curve, though single readings can be large; an effect the other way counts as inactive or inconclusive. Unless noted, on the % scale 0 is the no-effect control and ±100 the full control effect.

SMILES | IL-1B inflam inh | HT1080NT lethal | TDP1 cell CPT | HT1080 IDH1KD tx | TDP1 cell noCPT
N#C/C(=C\c1ccccc1)c1nc2ncccc2[nH]1 | -20.8 | 10.7% | 7.5% | 14.2% | ?
O=C(Nc1ccc(S(=O)(=O)NCc2cccnc2)cc1)c1ccco1 | 21.8 | 2.8% | ? | -1.5% | ?
O=C(Nc1ccccc1Cl)c1cc(C2CCCCN2C(=O)c2ccccc2)on1 (centres undefined) | 9.3 | 18.8% | 29.1µM* | ? | ?
COCCN(CCOC)Cc1cc(=O)oc2ccc3ccccc3c12 | -27.1 | 4.8% | ? | -22.3% | 18.4µM*
Cc1ccc(S(=O)(=O)N2CCN(c3ccc([N+](=O)[O-])c(Sc4nncn4C)c3)CC2)cc1 | -8.7 | -1.9% | ? | -7.6% | ?
CCn1cc(CNC(=O)c2cc(-c3ccccc3OC)nc3ccccc23)c(C)n1 | -11.0 | -9.9% | ? | -1.2% | 14.6µM*
Cc1ccc(OCc2cc(C(=O)N(C)CCc3nc4ccccc4[nH]3)no2)cc1C | 8.6 | ? | 14.6µM* | -9.9% | 20.6µM*
Cc1cccc(NC(=O)C2C3C=CC(O3)C2C(=O)O)c1C (centres undefined) | 22.1 | 6.9% | -11.9% | 6.0% | -2.4%
Cc1ccc(C(=O)Nc2cccc(-c3nc(CNC(=O)c4ccc(F)cc4Cl)c(C)o3)c2)s1 | nt | nt | 10.4%[9.04 µM] | nt | 0.3%
O=C(c1ccoc1)N1CCN(c2cc(-c3ccccc3)nc3cc(-c4ccccc4)nn23)CC1 | -2.7 | -24.6% | 18.4µM* | ? | 16.4µM*
Cc1cc(NC(=O)CSc2nnc(-c3ccccc3)o2)no1 | -11.0 | -9.4% | ? | -17.8% | 23.1µM*
O=S(=O)(NCCn1ccc2ccccc21)c1ccccc1 | 11.6 | -3.2% | 4.2% | 6.0% | ?
Cc1ccc(C)c(CN2C(=O)c3ccccc3S(=O)c3ccc(C(=O)N4CCN(c5ccccc5F)CC4)cc32)c1 (centres undefined) | nt | nt | 5.8µM* | nt | 1.84µM*
O=C(COC(=O)CSc1ccccc1)NC1CCS(=O)(=O)C1 (centres undefined) | 9.3 | 5.0% | -7.5% | 0.5% | 8.9%
O=[N+]([O-])c1ccc(/C=N/NC(=S)Nc2ccccc2C(F)(F)F)o1 | 0.0 | 11.9% | 8.2µM* | 1.2% | 13µM*
O=C(O)c1cnn(-c2nc(-c3cccc([N+](=O)[O-])c3)cs2)c1C(F)(F)F | 0.6 | 17.0% | 1.0% | 26.8% | 33.6%
COc1cc2c(c3oc(=O)cc(CC(=O)O)c13)CCC(C)(C)O2 | 8.2 | 8.3% | 8.6% | 0.0% | -13.8%
CCOC(=O)c1ccc(NC(=O)c2ccc3c(c2)c(C)c(C)n3Cc2ccc(F)cc2)cc1 | nt | nt | 9.2µM* | nt | 8.2µM*
Cc1cccc(C(=O)Nc2ccccc2NC(=O)c2cccc(C)c2)c1 | -14.1 | -4.8% | -12.8% | -4.0% | ?
COC(=O)c1ccccc1NC(=O)CN1CCC(NC(=O)c2ccc(C)cc2)CC1 | 16.3 | 0.9% | ? | 6.6% | 25.9µM*
COc1ccccc1NS(=O)(=O)c1cc(NC(=O)Cc2n[nH]c(=O)c3ccccc23)ccc1Cl | ? | -4.7% | ? | -5.7% | ?
CCc1ccccc1NC(=S)NCC1CCN(c2ccc(OC)cc2)C1 (centres undefined) | -7.5 | ? | ? | 2.3% | 20.6µM*
Cn1cnnc1Sc1cc(N2CCN(S(=O)(=O)c3ccc(Cl)c(Cl)c3)CC2)ccc1[N+](=O)[O-] | 0.0 | -29.9% | ? | -29.7% | 14.6µM*
Cc1nc2c(C(=O)NCCc3ccc(Cl)cc3)cnn2c(C)c1Cc1ccc(F)cc1 | nt | nt | 16.4µM* | nt | ?
COc1cc2nc(NC3CCN(C)CC3)nc(NC3CCN(C)CC3)c2cc1OC | nt | 3.2% | ? | 6.3% | ?
SMILES | IL-1B inflam inh | HT1080NT lethal | TDP1 cell CPT | HT1080 IDH1KD tx | TDP1 cell noCPT
CC(c1ccccc1)N1C(=O)c2ccc(C(=O)Nc3ccc(Br)cc3C(=O)O)cc2C1=O (centres undefined) | 13.9 | 4.3% | 2.06µM* | 10.8% | ?
Cc1cccc(OCC(=O)Nc2nc3ccc([N+](=O)[O-])cc3s2)c1C | -9.2 | 13.2% | 25.9µM* | 7.2% | ?
O=C(c1cnc(Cl)c(Cl)c1)N1CCC(Cc2ccccc2)CC1 | -10.1 | -6.3% | 2.6% | -7.4% | ?
CCCn1c(=S)[nH]c2cc(C(=O)N3CCN(C(=O)OCC)CC3)ccc2c1=O | 49.5 | -7.0% | -23.9% | -1.3% | -4.5%
CC(=O)c1ccc(N2C(=O)CC(N3CCN(S(=O)(=O)c4ccc(C)c(C)c4)CC3)C2=O)cc1 (centres undefined) | 14.4 | -1.5% | -12.6% | -0.1% | 3.1%
Cc1ccc(NC(=S)NCc2ccc(S(N)(=O)=O)cc2)cc1Cl | ? | -2.5% | ? | -2.9% | ?
Cc1nn(C)c(C)c1N1C(=O)c2cccc3c(Br)ccc(c23)C1=O | -96.1* | 23.1µM* | 18.4µM* | ? | 20.6µM*
Cc1csc(NC(=O)c2cc([N+](=O)[O-])cc([N+](=O)[O-])c2)n1 | 11.5 | 0.6% | ? | -3.0% | 23.1µM*
CC(C)(C)N(Cc1ccccc1)C(=O)COC(=O)CN1C(=O)NC2(CCCC2)C1=O | 4.4 | 7.5% | ? | 0.2% | ?
C[C@@H]1CN([C@H](C)CO)S(=O)(=O)c2ccc(C#Cc3ccccc3)cc2O[C@H]1CN(C)C(=O)Nc1ccc2c(c1)OCO2 | ? | -25.1% | 13µM* | ? | 16.4µM*
COc1ccc(CN(C)C(=O)C(Cc2ccccc2)NC(=O)c2ccccc2)cc1F (centres undefined) | -12.4 | -14.1% | 16.4µM* | -24.7% | 13µM*
COc1ccc(C(=O)n2c(C)c(CCO)c(=O)n2C)cc1 | 11.0 | 5.5% | 39.2% | -3.7% | -1.7%
COc1cccc(C(C)(O)c2nc(-c3ccc4c(c3)OCO4)cs2)c1 (centres undefined) | 0.0 | -9.5% | 14.6µM* | -27.6% | 20.6µM*
O=C(/C=C/c1ccc(S(=O)(=O)N2CCOCC2)cc1)OCC(=O)c1ccc([N+](=O)[O-])cc1 | 26.1 | 10.7% | -35.8% | -0.7% | -11.0%
COc1ccc(OC)c(CN2C(=O)c3ccccc3C2c2nnnn2-c2ccc3c(c2)OCCO3)c1 (centres undefined) | 68.0 | ? | 6.51µM* | ? | 5.8µM*
COc1cc(OC)c(-c2nn3c(-c4cc(C)[nH]n4)nnc3s2)cc1OC | nt | nt | 7.08µM* | nt | 4.47µM*
NC(Cc1ccc(F)cc1)c1csc(Nc2ccc(C(F)(F)F)cn2)n1 (centres undefined) | -55.2* | ? | 13µM* | ? | 9.2µM*
CC(C)[C@@H](C(=O)N1CCN(C(=O)OC(C)(C)C)CC1)n1cc(CCO)nn1 | 9.1 | 5.6% | -1.5% | 3.3% | -4.2%
COc1ccc(/C=N/NC(=O)c2ccc(NC(=O)c3ccccc3Br)cc2)cc1 | -55.8* | -13.1% | ? | -21.5% | ?
CCN(c1ccccc1)S(=O)(=O)c1ccc(Cl)c(NC(=O)CN2C(=O)NC3(CCCC3)C2=O)c1 | ? | -4.7% | ? | 1.3% | 18.4µM*
COc1ccc(NC(=O)N2CCN(S(C)(=O)=O)CC2)cc1OC | 16.5 | -4.7% | -4.2% | -1.7% | -9.2%
CCc1nnc(SCC(=O)Nc2ccccc2Cl)nc1CC | -7.8 | -1.3% | 16.4µM*! | -7.1% | ?
NC[C@H]1O[C@H](O[C@H]2[C@H](O[C@@H]3O[C@H](CO)[C@@H](O)[C@H]3O)C(O)[C@H](N)C[C@@H]2N)[C@H](N)[C@@H](O)[C@@H]1O (some centres undefined) | nt | nt | -15.0%[21.1 µM] | nt | -8.7%[21.1 µM]
